Screens: PubChem, Sanford-Burnham Center for Chemical Genomics
Peg3 promoter: Peg3 promoter-driven luciferase inhibitors, primary screen, cell-based, HeLa, luciferase luminescence; HeLa PEG-Prom luciferase reporter, overnight; inhibition, % at 20 µM; hit rate 1.7% among 360,000;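 active = inhibition of at least 50% at 20 µM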
TWEAK Fn14 block: inhibitors of TWEAK-Fn14 signaling, primary screen, luciferase reporter cells, uHTS; TWEAK-stimulated Fn14 reporter cells, luciferase luminescence, 8 h; inhibition, % at 10 µM; hit rate 2% among 360,000; AID 1159606, 2016; in the data active = inhibition above about 50%
HIF-2a block: HIF-2a reporter inhibitors, primary screen, luminescence, 786-0 RCC cells; hit rate 0.72% among 360,000; inhibition, % at 18.8 µM; AID 624352, 2012; 786-0 RCC cells HIF-2a reporter, luciferase luminescence, overnight;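 active = inhibition of the luminescence signal of 40% or more relative to plate controls, in a single-dose primary screen at 18.75 µM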
TROY NFkB inh: inhibitors of TROY-driven NF-kB signaling, primary screen, Q293 LMP1-TROYcd cells, NF-kB luciferase, uHTS; Q293 LMP1-TROYcd NF-kB luciferase reporter, 4 h; AID 1347056, 2019; hit rate 0.98% among 360,000; inhibition, % at 10 µM;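 active = compounds whose plate-normalised and pattern-corrected inhibition of the luciferase reporter signal at the single screening dose is 50% or more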
KKLEB cytotox: cytotoxicity in KKLEB CF airway cells, primary screen, cytotoxicity control for CF NF-kB inhibitor project, cell-based, uHTS, fluorescence assay plates | hit rate 0.36% among 360,000 | activity change (cytotoxicity), % at 5 µM | AID 602141, 2011 | KKLEB CF airway cells viability, ATPlite luminescence, overnight; stronger effect = lower value; cells stimulated with P. aeruginosa culture filtrate;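 active = corrected activity change at or below -50% at 5 µM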
CF NFkB inh: inhibitors of PAF-induced NF-kB signaling, primary screen, cell-based, GFP fluorescence, uHTS. KKLEB NF-kB-GFP reporter, GFP fluorescence overnight. inhibition, % at 5 µM. hit rate 0.86% among 360,000. AID 588850, 2011;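 active = at least 50% inhibition at 5 µM, scaled per plate between neutral and stimulator controls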;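 note: PAF is a Pseudomonas aeruginosa culture filtrate used as stimulus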
A number is an active result; 0 = inactive; - = no result given. Shown are actives, neighbours in structure and some others; about 4% of the full set was active somewhere.

SMILES	Peg3 promoter	TWEAK Fn14 block	HIF-2a block	TROY NFkB inh	KKLEB cytotox	CF NFkB inh
CS(=O)(=O)c1cc(N2CCOCC2)ccc1CNC[C@H]1O[C@@H](n2cnc3c(=O)[nH]c(N)nc32)[C@H](O)[C@@H]1O	0	0	0	0	0	0
CCOc1cccc(-c2c(C(=O)N/N=C(\C)c3ccncc3)nnn2-c2nonc2N)c1	0	0	0	0	0	0
Oc1ccc(-c2csc(-c3cccnc3)n2)c(O)c1	0	54	0	0	0	0
O=C(c1cc(-c2ccc(Cl)cc2)on1)N1CCOCC1	0	51	0	0	0	0
C=C(C)COc1ccc(-c2nc(N)ncc2-c2ccc(Cl)cc2)c(O)c1	0	0	0	0	0	0
CCCCn1c(=O)[nH]c(=O)c2c1nc(-c1ccc(OC)c(Br)c1)n2CC(C)C	55.4	0	0	0	0	0
COc1cc(/C=C2\SC(=S)N(N3CCOCC3)C2=O)ccc1O	0	0	0	54	0	0
Cc1cccn2c(=O)c3cc(C(=O)NC4CCCC4)c(=N)n(CCc4ccccc4)c3nc12	69	0	0	0	0	0
COc1ccc(NC(=O)c2ccc(-c3ccccc3)cc2)cc1NS(=O)(=O)c1ccc(F)cc1	0	61.5	0	0	0	0
O=C(N/N=C/c1cc(Cl)ccc1O)C(=O)Nc1ccccc1OC(F)(F)C(F)F	60.0	0	0	0	0	0
O=C(CSc1nc2ccccc2c(=O)n1-c1ccccc1Cl)NC1CCS(=O)(=O)C1 (configuration not stated)	0	0	0	0	0	0
Cc1ccc(C(C)C)c(OCC(=O)c2c(O)c3ccccc3oc2=O)c1	0	0	0	51.2	0	0
O=C(CCCN1C(=O)/C(=C/c2ccc3c(c2)OCO3)SC1=S)Nc1cccc(C(=O)O)c1	0	56	88	0	0	0
O=c1[nH]c(CSc2nc3ccccc3o2)nc2c1cnn2-c1ccccc1	52.7	0	0	0	0	0
COc1cccc(CNc2nc3cc(-c4ccccc4)sc3c(=O)n2C)c1	0	0	0	0	0	0
CCOC(=O)N1CCN(S(=O)(=O)c2ccc(C(=O)Nc3sc4c(c3C(N)=O)CCN(CC)C4)cc2)CC1	76.1	0	0	0	0	0
O=C(O)c1ccc(N/N=C/c2cc(Br)cs2)cc1	0	0	0	0	0	0
COc1ccc(CCn2c(C)cc(C(=O)CCl)c2C)cc1OC	61	0	0	0	0	0
COc1ccc(C(C)=O)cc1CSc1nnc(C)s1	0	0	0	0	0	0
CN(C)c1ccc2nc3ccc(=[N+](C)C)cc-3sc2c1	0	0	0	0	0	79
CCOc1ccc2nc(NC(=O)CSc3nc4c(c(=O)n(C)c(=O)n4C)n3C(C)C)sc2c1	0	53.3	0	50.1	0	0
COc1ccc(CC(N)c2csc(NC(=O)NCCc3ccc(OC)c(OC)c3)n2)cc1 (configuration not stated)	0	0	0	0	0	0
Cc1c(C)c2ccc(OCC(=O)NCc3ccccn3)cc2oc1=O	0	0	0	0	0	0
COCCn1c(SCC(=O)Nc2sccc2C(N)=O)nc2cc(Cl)ccc2c1=O	52	0	0	0	0	0
O=C(COc1ccc2ccc(=O)oc2c1)Nc1cccc(S(=O)(=O)N2CCCCC2)c1	0	53	0	0	0	0
SMILES	Peg3 promoter	TWEAK Fn14 block	HIF-2a block	TROY NFkB inh	KKLEB cytotox	CF NFkB inh
O=C(O)C1C2C=CC(C2)C1C(=O)Nc1ccc2c(c1)OCCO2 (configuration not stated)	0	64.7	0	52.0	0	0
Cc1ccccc1S(=O)(=O)N1C[C@H]2[C@H]3C(=O)N(c4ccccc4)C(=O)[C@H]3CC(=O)[C@H]2[C@@H]1c1ccc(Cl)cc1	0	0	0	0	0	0
O=C(/C=C/c1ccncc1)c1ccc2c(c1)OCCO2	105.0	0	0	0	0	0
COC(=O)C1=C(C(=O)OC)[C@@H]2N(Cc3ccccc3)c3ccccc3[C@@]23C[C@@H](C(=O)OC)N(C(=O)COCc2ccccc2)C3=N1	55.4	50.9	0	0	0	0
Cc1nc2ncnn2c(C)c1CCC(=O)N1CCN(c2ccccn2)CC1	0	0	0	0	0	0
Cc1cccc(N(C(=O)CNC(=O)c2ccco2)C(C(=O)NCC2CCCO2)c2ccccc2)c1 (configuration not stated)	0	67.0	0	0	0	0
CCN(Cc1ccccc1)C(=O)CCS(=O)(=O)c1ccc2c(c1)NC(=O)CO2	0	0	0	0	0	0
Cc1nn(-c2ccccc2)c(Cl)c1/C=C1\SC(=S)NC1=O	0	0	0	51.3	0	0
Cc1nc2c(ccc3nc(NC(=O)c4ccc5c(c4)OCCO5)sc32)s1	0	0	0	0	-53	0
CC(C)(C)OC(=O)N1CCC[C@H]1C(=O)Nc1ccc(S(=O)(=O)C(F)F)cc1	0	0	0	0	0	0
CC(C)c1ccc(OCC(=O)NN2C(=O)c3ccccc3C2=O)c(Br)c1	0	69	0	0	0	0
COCCN1C(=O)Cc2c1nc(N)c1c(N)nc(N3CCN(c4ccc(F)cc4)CC3)c(C#N)c21	0	0	0	0	0	0
COc1ccc(-c2n[nH]c(=S)nc2-c2ccc(OC)cc2)cc1	0	0	0	0	0	0
c1ccc2c(c1)Nc1cc3ccccc3cc1S2	0	0	0	0	0	0
COc1ccc(/C=C2\SC(=S)N(CCCC(=O)Nc3ccc(C(=O)O)cc3)C2=O)cc1OC	0	0	0	0	0	0
Fc1ccc(-c2csc3ncnc(N4CCN(c5ccccc5)CC4)c23)cc1	0	0	0	0	0	0
CN1CCN(c2ccc(C(F)(F)F)cc2NC(=O)Nc2ccccc2)CC1	0	0	0	0	0	0
CCc1ccc(NC(=O)CSc2nc3nc(C)cc(C)n3n2)cc1	0	0	0	0	0	0
Cc1ccc(O)c(CNCCNCc2cc(C)ccc2O)c1	0	0	0	0	0	0
Cc1ccc(NC2=CC(=O)C(=O)c3ccccc32)c(C)c1	0	74.8	0	74.1	0	76.9
Cc1c(NC(=O)[C@@H](NC(=O)c2ccc(Cl)c([N+](=O)[O-])c2)C(C)C)c(=O)n(-c2ccccc2)n1C	0	0	0	0	0	0
CCCCn1c(=O)[nH]c(=O)c2c1nc(CN1C(=O)c3ccccc3S1(=O)=O)n2CCC	0	0	0	0	0	0
COc1ccc(-n2c(=S)[nH]c3cc(C(=O)NCc4ccccc4)ccc3c2=O)c(OC)c1	0	0	0	0	0	0
COc1cccc(-n2c(SCC(=O)N3CCc4ccccc43)nnc2-c2c[nH]c3ccccc23)c1	101	0	0	0	-58	60
CC(=O)c1c(C)[nH]c(C(=O)OCC(=O)Nc2cccc(S(=O)(=O)N3CCCC3)c2)c1C	0	65	0	0	0	0
